The source made the active and inactive calls.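 How the source made its calls, unless noted: active means inhibition above 20% together with a positive visual image hit; inconclusive means visual image hit but inhibition not above 20%; inactive means no visual image hit.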

The values below come from PubChem BioAssay.

The nature of test [1]: inhibitors of TNFa-induced NFkB p65 translocation, primary screen, imaging, HUVEC, MLSMR starter and 10KST1 sets (AID 438).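 Further: compound added about 3h40 before a 20 min TNFalpha stimulation.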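 On inhibition: signal is the nuclear over cytoplasmic p65 intensity ratio per well.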 The following applies: HUVEC TNFa-induced p65 nuclear translocation; cell count: measured here: nuclei count (cytotoxicity indicator), at 2.08 µM; inhibition: at 2 µM, stronger effect = higher value, 0% TNFa-plus-vehicle, 100% no-TNFa wells.
Test [2] in a line: reduction of polyQ htt aggregates in cells – imaging, exon1htt(103Q)mCFP cells, high-content imaging, primary screen (AID 483;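 active means visual image review flags a hit and inhibition of aggregation exceeds 20%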;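 further: compound exposure lasted 3 days before fixation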;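 on nuclei count: percent of the per-plate median nuclei count of sample wells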). The following applies: exon1htt(103Q)mCFP cell line, aggregate imaging, at 2 µM; inhibition of aggregation: stronger effect = higher value; nuclei count: measured here: cell count, toxicity.
Test [3] in a line: endothelial E-selectin expression blockers – imaging, HUVEC, immunofluorescence, MLSMR starter and 10KST1 sets, primary screen (AID 487;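 active means visually confirmed hit in the image check and inhibition above 20%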;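 on inhibition: signal is fraction of cell area covered by stained E-selectin grains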;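 on nuclei count: 100% = median nuclei count of all wells on the same plate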). As to conditions: HUVEC TNFalpha-induced E-selectin immunofluorescence imaging, at 2 µM; inhibition: stronger effect = higher value; nuclei count: measured here: cell number, toxicity.
Test [4] has as its target Voltage-gated potassium channel subunit beta-2 (Rattus norvegicus) (UniProt P62483). Description: inhibitors of rat Kvbeta2 reductase activity – biochemical, NADPH fluorescence, primary screen (AID 622;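 active means fluorescence slope higher than the sample average by over 3 SD, cut at about -0.22 in these data, passing the limit was not always enough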;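 further: slope of raw intensity against log time taken from 70 to 1610 s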). As to conditions: recombinant KvBeta, 4-cyanobenzaldehyde reduction, at 10 µM, stronger effect = higher value.
Test [5] has the same target. Description: enhancers of rat Kvbeta2 NADPH turnover – biochemical, NADPH fluorescence, primary screen (AID 623;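 active means NADPH fluorescence slope more negative than the mean of all samples by about 3 SD, 99.7% confidence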;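 further: fluorescence intensity change per second fitted from 20 to 320 s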). As to conditions: Recombinant KvBeta, NADPH fluorescence decrease slope, 10 min; at 10 µM; stronger effect = lower value.
For test [6], the target named is Alpha-2C adrenergic receptor (Homo sapiens) (UniProt P18825). Description: compounds altering alpha2C-coupled GIRK flux – cell-based, HEK293 alpha2C/GIRK1/2, thallium flux, primary screen (AID 624;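 active means fluorescence slope after compound addition differing from the mean of all screened samples at 99.7% confidence, in either direction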;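 further: slope of fluorescence ratio to pre-addition baseline per second over 15 to 24 s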). As to conditions: thallium flux BTC fluorescence, at 10 µM, actives lie on both sides.
Chain of Alpha-2C adrenergic receptor (Homo sapiens) (P18825 whole entry, looked up): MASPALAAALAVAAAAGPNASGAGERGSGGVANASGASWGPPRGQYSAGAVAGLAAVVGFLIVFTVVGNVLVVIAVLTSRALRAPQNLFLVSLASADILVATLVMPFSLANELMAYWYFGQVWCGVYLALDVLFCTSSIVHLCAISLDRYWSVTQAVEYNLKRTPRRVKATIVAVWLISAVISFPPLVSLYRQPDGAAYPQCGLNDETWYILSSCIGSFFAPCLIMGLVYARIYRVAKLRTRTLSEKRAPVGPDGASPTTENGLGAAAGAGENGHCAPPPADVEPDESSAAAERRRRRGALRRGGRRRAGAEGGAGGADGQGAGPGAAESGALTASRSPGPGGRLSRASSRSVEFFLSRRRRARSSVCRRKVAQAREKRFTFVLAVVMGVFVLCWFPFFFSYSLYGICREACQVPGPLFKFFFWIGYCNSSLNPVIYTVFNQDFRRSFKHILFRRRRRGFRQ
Test [7] can be described thus: blockers of RIG-like receptor reporter activation – cell-based, Sendai virus stimulus, luciferase, 10K MLSCN set, TLR/RLR signaling modifier project, primary screen (AID 602276;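 active means inhibition at or above 50% at 10 µM; inactive means inhibition below 50%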;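 further: firefly luciferase from ISG56 promoter only with Renilla not read in this screen; 0% = Sendai virus plus DMSO and 100% = medium plus DMSO without virus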). The following applies: HEK293 RL24 IRF3 luciferase reporter, at 10 µM, stronger effect = higher value.
Test [8] can be described thus: TLR3 IRF3 reporter activation blockers – cell-based, poly I:C stimulus, luciferase, 10K MLSCN set, primary screen (AID 602277;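 active means inhibition of the reporter signal at or above 50%; inactive means inhibition below 50%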). The following applies: HEK293-TLR3 RL24 IRF3 luciferase reporter, at 10 µM, stronger effect = higher value. Background: A reporter such as luciferase makes a cellular process visible.

Chain of Voltage-gated potassium channel subunit beta-2 (Rattus norvegicus) (P62483 whole entry, looked up): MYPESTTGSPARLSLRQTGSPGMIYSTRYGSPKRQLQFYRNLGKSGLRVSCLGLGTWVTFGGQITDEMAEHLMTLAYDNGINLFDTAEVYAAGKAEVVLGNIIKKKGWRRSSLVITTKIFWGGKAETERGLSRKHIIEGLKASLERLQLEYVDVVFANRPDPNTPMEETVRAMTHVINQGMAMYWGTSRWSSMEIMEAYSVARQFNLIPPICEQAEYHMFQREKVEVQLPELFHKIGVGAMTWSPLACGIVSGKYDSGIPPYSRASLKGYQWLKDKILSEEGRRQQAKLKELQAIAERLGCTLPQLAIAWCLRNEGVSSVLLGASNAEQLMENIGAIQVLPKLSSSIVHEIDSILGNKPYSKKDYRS

As a reminder, the inhibition is the change of the read-out against control, counted positive when it falls. Regarding `COC(=O)c1c(NC(=O)CSc2nnc(-c3cccnc3)n2Cc2ccco2)sc(C)c1C`, the cell count in test [1] came to 505. Besides, the inhibition in test [1] is -5.5% (inactive); in test [3], 29.5% (inactive); in test [7] it was 4.42% (inactive); in test [8] it was 16.1% (inactive). In test [2], the inhibition of aggregation was 24% (inactive). Besides, the figures for the nuclei count in test [2] and in test [3] were 101% and 104%, respectively. Moreover, the fluorescence slope in test [4] is -0.579 (inactive). Further, the NADPH fluorescence slope in test [5] is -2.7e-05 (inactive). For the same compound, in test [6], the slope is 0.00567 (inactive).
On to `COC(=O)c1ccccc1NC(=O)Cn1ccnc1`, for which, in test [1], the cell count turned out to be 310. In addition, the inhibition in test [1] is -5.7% (inactive); in test [3], -12% (inactive); in test [7], 5.19% (inactive); in test [8], 23.4% (inactive). Further, the inhibition of aggregation in test [2] is 3.6% (inactive). The nuclei count came out at 78.1% in test [2] and 86.6% in test [3]. For the same compound, the fluorescence slope in test [4] was -0.591 (inactive). Moreover, the NADPH fluorescence slope in test [5] is -6.8e-05 (inactive). Moreover, in test [6], the slope was 0.00553 (inactive).
Regarding `O=C(NCC1CCCO1)c1ccccc1-c1nc(-c2ccc(Cl)cc2)no1` (centres undefined), the cell count in test [1] is 821. Besides, the inhibition was -0.7% (inactive) in test [1], -141% (inactive) in test [3], -17.2% (inactive) in test [7] and -4.71% (inactive) in test [8]. Also, in test [2], the inhibition of aggregation was 1.8% (inactive). Moreover, the nuclei count is 101% in test [2] and 122% in test [3]. Also, in test [4], the fluorescence slope is -0.483 (inactive). Also, the NADPH fluorescence slope in test [5] is 3.6e-05 (inactive). In addition, the slope in test [6] is 0.0055 (inactive).
Turning to `O=C(Nc1ccccc1C(F)(F)F)c1cc(S(=O)(=O)N2CCOCC2)ccc1F`, the cell count in test [1] came out at 415. The inhibition in test [1] was 2.8% (inactive); in test [3] it was -247% (inactive); in test [7], 8.22% (inactive); in test [8], 21.8% (inactive). Besides, the inhibition of aggregation in test [2] is 12.8% (inactive). In addition, the nuclei count in test [2] turned out to be 62.3%; in test [3], 107%. For the same compound, the fluorescence slope in test [4] was -0.619 (inactive). For the same compound, in test [5], the NADPH fluorescence slope is 2.6e-06 (inactive). In addition, in test [6], the slope was 0.00704 (inactive).
Regarding `Cc1cccc(-c2cc3nc4c(c(N5CCOCC5)n3n2)CCCC4)c1`, in test [1], the cell count came to 621. Moreover, the inhibition in test [1] is -7.5% (inactive); in test [3], -74.2% (inactive); in test [7], -9.84% (inactive); in test [8], 33.5% (inactive). Further, the inhibition of aggregation in test [2] is 1.5% (inactive). Besides, the nuclei count was determined as 107% in test [2] and 101% in test [3]. The fluorescence slope in test [4] is -0.399 (inactive). Moreover, the NADPH fluorescence slope in test [5] is 1e-05 (inactive). Further, the slope in test [6] was 0.00597 (inactive).
`Cc1ccc(-c2noc(CCC(=O)NCCc3ccccc3Cl)n2)cc1`: in test [1], the cell count is 287. For the same compound, the inhibition was -1.2% (inactive) in test [1], 5.2% (inactive) in test [3], 10.3% (inactive) in test [7] and 21.8% (inactive) in test [8]. Also, the inhibition of aggregation in test [2] is 19.9% (inactive). For the same compound, the figures for the nuclei count in test [2] and in test [3] were 91% and 88.4%, respectively. Besides, the fluorescence slope in test [4] is -0.409 (inactive). In addition, the NADPH fluorescence slope in test [5] was -3.6e-05 (inactive). The slope in test [6] was 0.00258 (inactive).
On to `Cc1cccc2cc(CN(CC3CCCO3)C(=O)c3cnccn3)c(=O)[nH]c12` (centres undefined), for which the cell count in test [1] is 257. Further, the inhibition in test [1] is 18.6% (inactive); in test [3], -41% (inactive); in test [7] it was 8.77% (inactive); in test [8] it was 32.1% (inactive). For the same compound, in test [2], the inhibition of aggregation was 5.3% (inactive). Also, the nuclei count in test [2] turned out to be 45.1%; in test [3], 113%. Besides, in test [4], the fluorescence slope is -0.401 (inactive). Besides, the NADPH fluorescence slope in test [5] is -9.9e-06 (inactive). The slope in test [6] is 0.00355 (inactive).
Consider `Cc1ccc(CCSCC(=O)O)cn1`, for which, in test [1], the cell count was found to be 174. Besides, the inhibition in test [1] is 4.9% (inactive); in test [3] it was 10.4% (inactive); in test [7], 4.3% (inactive); in test [8], 0.219% (inactive). In addition, the inhibition of aggregation in test [2] was 1.9% (inactive). The results for the nuclei count in test [2] and in test [3] were 90% and 83.6%, respectively. For the same compound, the fluorescence slope in test [4] was -0.428 (inactive). For the same compound, the NADPH fluorescence slope in test [5] is -1.1e-05 (inactive). The slope in test [6] was 0.00565 (inactive).
For `COc1ccc2nc3oc(C(=O)N4CCCCC4)cc3cc2c1`, in test [1], the cell count was found to be 194. In addition, the inhibition was 1.8% (inactive) in test [1], -13.7% (inactive) in test [3], -36.8% (inactive) in test [7] and -132% (inactive) in test [8]. Moreover, the inhibition of aggregation in test [2] is -10.4% (inactive). For the same compound, the values for the nuclei count in test [2] and in test [3] were 105% and 112%, respectively. Moreover, the fluorescence slope in test [4] is -0.0908 (inactive). For the same compound, the NADPH fluorescence slope in test [5] was -2.5e-05 (inactive). For the same compound, the slope in test [6] is 0.00338 (inactive).
Turning to `CCCCNC(=O)c1nnn(-c2ccccc2)c1N`, in test [1], the cell count was 311. Also, the inhibition is 3.9% (inactive) in test [1], -11.4% (inactive) in test [3], -55.7% (inactive) in test [7] and -166% (inactive) in test [8]. Also, the inhibition of aggregation in test [2] is 8% (inactive). Moreover, the nuclei count worked out at 110% in test [2] and 120% in test [3]. Further, the fluorescence slope in test [4] is -0.568 (inactive). Further, in test [5], the NADPH fluorescence slope was 2.4e-05 (inactive). Further, the slope in test [6] was 0.00585 (inactive).
For the compound `CC(C)N(C(=O)CSc1nnc(-c2cc3ccccc3cc2O)n1Cc1ccco1)C(C)C`, the cell count in test [1] worked out at 836. The inhibition in test [1] was 6.2% (inactive); in test [3], 4.9% (inactive); in test [7] it was -4.55% (inactive); in test [8] it was 7.55% (inactive). In addition, the inhibition of aggregation in test [2] was -6.1% (inactive). Besides, the nuclei count stood at 107% in test [2] and 102% in test [3]. Besides, the fluorescence slope in test [4] was -0.47 (inactive). Also, the NADPH fluorescence slope in test [5] is -2.4e-05 (inactive). The slope in test [6] is 0.00627 (inactive).
Turning to `O=C(c1ccc(Br)o1)N1CCN(c2ccc3nnc(-c4ccccc4)n3n2)CC1`, in test [1], the cell count turned out to be 634. Besides, the inhibition in test [1] was -0.5% (inactive); in test [3] it was -91.9% (inactive); in test [7], -4.83% (inactive); in test [8], -337% (inactive). Also, in test [2], the inhibition of aggregation was 3% (inactive). The values for the nuclei count in test [2] and in test [3] were 80.7% and 120%, respectively. For the same compound, in test [4], the fluorescence slope was -0.602 (inactive). Also, the NADPH fluorescence slope in test [5] is -3.4e-05 (inactive). The slope in test [6] was 0.00664 (inactive).
Turning to `O=C(NCc1ccc2c(c1)OCO2)c1cccc2c1C(=O)N(C1CCCCC1)C2`, the cell count in test [1] came out at 570. Besides, the inhibition in test [1] was -5% (inactive); in test [3] it was 3.2% (inactive); in test [7] it was 8.65% (inactive); in test [8], 15.3% (inactive). Also, the inhibition of aggregation in test [2] was -12.5% (inactive). Also, the nuclei count is 108% in test [2] and 115% in test [3]. For the same compound, the fluorescence slope in test [4] was -0.615 (inactive). The NADPH fluorescence slope in test [5] was -1.7e-05 (inactive). Moreover, the slope in test [6] is 0.00632 (inactive).
For `CC(=O)Nc1cc(N2C(=O)CCC2=O)ccc1Cl`, in test [1], the cell count is 498. In addition, the inhibition in test [1] is 3.5% (inactive); in test [3], 10.7% (inactive); in test [7], 23% (inactive); in test [8] it was 20.8% (inactive). Also, the inhibition of aggregation in test [2] is 12.7% (inactive). Further, the nuclei count in test [2] was determined as 98.5%; in test [3] it was 110%. The fluorescence slope in test [4] is -0.509 (inactive). The NADPH fluorescence slope in test [5] is 2.5e-05 (inactive). Further, the slope in test [6] is 0.00539 (inactive).
